# From the supplement of paper PMC12067926
# How the values were obtained:
# Test in all cases: relative growth (AUC of 72 h growth curve relative to DMSO control, dAUC) (ratio); higher = more growth (less inhibition), active = hit call of the paper
# Conditions in all cases: 20 µM;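 active = growth AUC significantly below the DMSO wells by Dunnett test; inactive = the rest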
# [1] = tested on: Community 7
# How it was run: (§1)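 Growth was followed as A600, read hourly for 72 h on a plate reader after brief shaking. Isolates from Icelandic stream sediments and Silwood Park soil, and whole sediment communities, were first grown to carrying capacity in Luria–Bertani medium and then diluted 1:100 into 96-well plates with each chemical at 20 µM (1% DMSO). Relative growth (dAUC) is the spline-integrated area under the curve scaled to the mean of the DMSO controls, and the values are averages of three biological replicates.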
# [2] = tested on: Community 8
# How it was run: as §1
# [3] = tested on: Community 9
# How it was run: as §1
# [4] = tested on: Flavobacterium 1 (Flavobacterium glaciei)
# How it was run: as §1
# [5] = tested on: Flavobacterium 2 (Flavobacterium succinicans)
# How it was run: as §1
# [6] = tested on: Hymenobacter 1 (Hymenobacter glaciei)
# How it was run: as §1
# [7] = tested on: Microbacterium 1 (Microbacterium arborescens)
# How it was run: as §1
# [8] = tested on: Neobacillus 1 (Neobacillus soli)
# How it was run: as §1
# [9] = tested on: Oryzobacter 1 (Oryzobacter terrae)
# How it was run: as §1
# [10] = tested on: Paenibacillus 1 (Paenibacillus castaneae)
# How it was run: as §1
Compound,relative growth [1],relative growth [2],relative growth [3],relative growth [4],relative growth [5],relative growth [6],relative growth [7],relative growth [8],relative growth [9],relative growth [10]
COCC(C)N(C(=O)CCl)c1c(C)csc1C (stereo not given),0.996 (inactive),1.01 (inactive),1.01 (inactive),0.948 (inactive),1.01 (inactive),0.962 (inactive),1.04 (inactive),0.98 (inactive),0.982 (inactive),0.961 (inactive)
Nc1c(Cl)c(F)nc(OCC(=O)O)c1Cl,1.01 (inactive),1.04 (inactive),1.03 (inactive),1.07 (inactive),0.993 (inactive),1.03 (inactive),1.02 (inactive),1.04 (inactive),1.01 (inactive),1.03 (inactive)
O=C1C2(Cl)C3(Cl)C4(Cl)C(Cl)(Cl)C5(Cl)C3(Cl)C1(Cl)C5(Cl)C24Cl (stereo not given),1.14 (inactive),1.02 (inactive),0.875 (inactive),0.126 (active),0.847 (inactive),0.00946 (active),1.01 (inactive),0.911 (inactive),0.00589 (active),0.678 (active)
COCC(=O)N(c1c(C)cccc1C)C(C)C(=O)OC (stereo not given),1.08 (inactive),0.993 (inactive),1.09 (inactive),0.939 (inactive),0.99 (inactive),1.03 (inactive),1.02 (inactive),0.986 (inactive),1.01 (inactive),1.03 (inactive)
O=C(O)c1nc(Cl)ccc1Cl,1.17 (inactive),0.994 (inactive),0.937 (inactive),1.04 (inactive),0.962 (inactive),0.835 (inactive),0.977 (inactive),0.968 (inactive),0.889 (inactive),0.973 (inactive)
CC(Oc1ccc(Oc2nc3ccc(Cl)cc3o2)cc1)C(=O)O (stereo not given),1.01 (inactive),1.01 (inactive),1.07 (inactive),0.971 (inactive),1.09 (inactive),1.05 (inactive),0.986 (inactive),1.05 (inactive),0.998 (inactive),1.11 (inactive)
CSc1nc(NC(C)C)nc(NC(C)C)n1,1.02 (inactive),0.97 (inactive),0.97 (inactive),1.02 (inactive),0.946 (inactive),0.914 (inactive),1.02 (inactive),0.987 (inactive),0.978 (inactive),0.877 (inactive)
N#Cc1c[nH]cc1-c1cccc2c1OC(F)(F)O2,1.12 (inactive),1.02 (inactive),0.914 (inactive),0.83 (inactive),0.856 (inactive),0.958 (inactive),1.01 (inactive),0.915 (inactive),1.14 (inactive),0.904 (inactive)
CNC(=O)Oc1cccc2ccccc12,0.845 (inactive),1.06 (inactive),0.967 (inactive),1.09 (inactive),1.01 (inactive),1.03 (inactive),1.02 (inactive),1.04 (inactive),0.972 (inactive),1 (inactive)
CC(C1CC1)C(O)(Cn1cncn1)c1ccc(Cl)cc1 (stereo not given),1.02 (inactive),1.04 (inactive),0.989 (inactive),0.999 (inactive),0.955 (inactive),1.03 (inactive),0.987 (inactive),0.985 (inactive),0.982 (inactive),0.959 (inactive)
CS(=O)(=O)c1ccc(C(=O)C2C(=O)CCCC2=O)c([N+](=O)[O-])c1,0.957 (inactive),1.06 (inactive),1.04 (inactive),1.07 (inactive),1.04 (inactive),1.07 (inactive),1.04 (inactive),1.04 (inactive),1.01 (inactive),1.03 (inactive)
CC(C)OC(=O)C(C(=O)OC(C)C)=C1SCCS1,1.15 (inactive),1 (inactive),0.964 (inactive),0.993 (inactive),0.947 (inactive),1.09 (inactive),1.02 (inactive),1.01 (inactive),1.12 (inactive),0.965 (inactive)
CSc1nnc(C(C)(C)C)c(=O)n1N,1 (inactive),1.04 (inactive),1.05 (inactive),1.03 (inactive),1.02 (inactive),1.04 (inactive),1 (inactive),1.02 (inactive),1.03 (inactive),1.02 (inactive)
CO/N=C(/C(=O)OC)c1ccccc1CO/N=C(\C)c1cccc(C(F)(F)F)c1,1.05 (inactive),0.968 (inactive),0.784 (inactive),0.975 (inactive),0.943 (inactive),1.05 (inactive),0.99 (inactive),1 (inactive),1.26,0.9 (inactive)
COC(=O)c1ccccc1S(=O)(=O)NC(=O)Nc1nc(C)nc(OC)n1,0.941 (inactive),1.1 (inactive),1.1 (inactive),1.09 (inactive),1.08 (inactive),1.14 (inactive),1.01 (inactive),1.11 (inactive),0.997 (inactive),1.16 (inactive)
OC(Cc1ccccc1Cl)(Cn1nc[nH]c1=S)C1(Cl)CC1 (stereo not given),0.968 (inactive),1.03 (inactive),1.02 (inactive),1.09 (inactive),1 (inactive),1.01 (inactive),0.958 (inactive),1.05 (inactive),0.894 (inactive),1.01 (inactive)
CCNC(=O)NC(=O)/C(C#N)=N/OC,1.13 (inactive),1.02 (inactive),0.993 (inactive),1.01 (inactive),0.994 (inactive),1.02 (inactive),0.986 (inactive),0.997 (inactive),0.977 (inactive),0.994 (inactive)
CO/C=C(/C(=O)OC)c1ccccc1Oc1cc(Oc2ccccc2C#N)ncn1,0.834 (inactive),1.03 (inactive),1.04 (inactive),1.09 (inactive),0.99 (inactive),1.03 (inactive),0.975 (inactive),1.01 (inactive),1.13 (inactive),1.01 (inactive)
Cc1c(COC(=O)[C@@H]2[C@H](/C=C(\Cl)C(F)(F)F)C2(C)C)cccc1-c1ccccc1 (racemic),1.06 (inactive),1.1 (inactive),0.947 (inactive),0.869 (inactive),1 (inactive),1.06 (inactive),1.05 (inactive),0.943 (inactive),1.07 (inactive),0.975 (inactive)
CCNc1nc(Cl)nc(NC(C)C)n1,1.01 (inactive),1.01 (inactive),1 (inactive),1.05 (inactive),0.972 (inactive),1.06 (inactive),1.02 (inactive),1.03 (inactive),0.998 (inactive),1.01 (inactive)
CCCN(CCOc1c(Cl)cc(Cl)cc1Cl)C(=O)n1ccnc1,0.969 (inactive),1.02 (inactive),0.998 (inactive),0.335 (active),0.935 (inactive),0.75 (inactive),0.953 (inactive),1.05 (inactive),0.236 (active),0.59 (active)
CC(C)(C)C(O)(CCc1ccc(Cl)cc1)Cn1cncn1 (stereo not given),0.983 (inactive),0.995 (inactive),0.862 (inactive),0.671 (active),0.816 (inactive),1.04 (inactive),1 (inactive),0.945 (inactive),1.41,0.808 (inactive)
Cc1cc(C(F)(C(F)(F)F)C(F)(F)F)ccc1NC(=O)c1cccc(I)c1C(=O)NC(C)(C)CS(C)(=O)=O,1.15 (inactive),1.07 (inactive),0.75 (inactive),0.818 (inactive),1.2 (inactive),0.857 (inactive),0.925 (inactive),1.09 (inactive),0.97 (inactive),1.02 (inactive)
CCSC(C)CC1CC(=O)C(/C(CC)=N/OC/C=C/Cl)=C(O)C1 (mixture of isomers),1.02 (inactive),1 (inactive),1.12 (inactive),1 (inactive),0.981 (inactive),0.951 (inactive),1.03 (inactive),1.05 (inactive),1.03 (inactive),0.995 (inactive)
Fc1ccc(Oc2ccnc3cc(Cl)cc(Cl)c23)cc1,0.843 (inactive),1.01 (inactive),1.03 (inactive),1.04 (inactive),1.01 (inactive),1.13 (inactive),0.999 (inactive),1.09 (inactive),1.01 (inactive),0.927 (inactive)
CCCC(Cn1cncn1)c1ccc(Cl)cc1Cl (stereo not given),0.902 (inactive),1.09 (inactive),1.12 (inactive),1.07 (inactive),0.966 (inactive),0.877 (inactive),0.99 (inactive),1.09 (inactive),1.05 (inactive),1.06 (inactive)
CCCSP(=O)(OCC)Oc1ccc(Br)cc1Cl (stereo not given),1.01 (inactive),0.96 (inactive),0.866 (inactive),1.01 (inactive),0.919 (inactive),0.98 (inactive),1.01 (inactive),0.965 (inactive),1.27,0.925 (inactive)
CCOCN(C(=O)CCl)c1c(C)cccc1CC,0.976 (inactive),1.02 (inactive),1.06 (inactive),1.05 (inactive),0.946 (inactive),0.969 (inactive),1.06 (inactive),0.667 (active),1.04 (inactive),0.928 (inactive)
CC(C)N1C(=O)N(c2ccccc2)CS/C1=N\C(C)(C)C,1.09 (inactive),1.08 (inactive),1.03 (inactive),0.891 (inactive),0.947 (inactive),1.06 (inactive),1.07 (inactive),0.906 (inactive),0.973 (inactive),1 (inactive)
